Measurements reported in PubChem BioAssay AID430 (Sanford-Burnham Center for Chemical Genomics, 2006).
In all, about 63,000 compounds went through this assay and about 1,100 (1.7%) were called active. The full list was thinned out, with actives kept by preference. Results with a measured potency or affinity are listed apart. A number with no mark means an inactive call. Cut-off read from the data, not from the text of the source: active = cytotoxicity above about 50%; inactive = the rest.

assay: cytotoxicity in HPDE-C7 cells, cell-based, fluorescence, HTS (AID 430); conditions: HPDE-C7 pancreatic duct cells viability, at 10 µM, stronger effect = higher value;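 note: cells exposed to compound for 48 hours before viability readout; 0% = vehicle and 100% = reference cytotoxic drug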

Row | SMILES | cytotoxicity
1 | Cc1cccc(Cn2c(SCCN3CCOCC3)nc3c2c(=O)n(C)c(=O)n3C)c1 | -7.8%
2 | COc1ccc(-c2nnc(Nc3nc4c(OC)cccc4s3)o2)cc1 | 85.9% (active)
3 | COc1cc(C(=O)N2CCN(C(=O)c3ccccc3)CC2)cc(OC)c1OC | -2.2%
4 | COc1ccc(-c2nsc3c(N4CCN(S(=O)(=O)c5ccccc5)CC4)ncnc23)cc1 | 55.2% (active)
5 | COc1ccc(CNc2nc3c(c(=O)n(Cc4ccc(Cl)cc4)c(=O)n3C)n2C)cc1 | 26.6%
6 | CC1(N2CCCCC2)CC2(O)C(=[N+]1[O-])CCC/C2=N\O (stereo not drawn) | -1.5%
7 | COc1ccc(C(NC(C)=O)c2ccc3cccnc3c2O)c(OC)c1 (stereo not drawn) | 11.7%
8 | CC(C)Sc1nc(SCC(=O)NCc2ccco2)c2c3c(sc2n1)COC(C)(C)C3 | 24.2%
9 | COc1ccc(OC)c(CC(NC(C)=O)C(=O)NC2CCN(c3nc(C)cc(C)c3C#N)CC2)c1 (stereo not drawn) | -6.9%
10 | COC(=O)CSc1nc2ccc(NC(C)=O)cc2s1 | -5.9%
11 | O=c1[nH]c(NCCO)nc2c1C1(CCCCC1)Cc1ccccc1-2 | 13.1%
12 | CCCSc1nc2c(c(=O)[nH]c(=O)n2C)n1C | 2.1%
13 | Cc1c(NC(=O)C(C)OC(=O)CC2Sc3ccccc3NC2=O)c(=O)n(-c2ccccc2)n1C (stereo not drawn) | -14.3%
14 | CCc1nc2ccccc2n1CC(=O)N(C(C)CC)C1CCS(=O)(=O)C1 (stereo not drawn) | -20.3%
15 | C=C(C)COc1ccc(-c2nc(N)ncc2Oc2ccc(OC)cc2)c(O)c1 | -10.3%
16 | S=C(N=Nc1ccccc1)NNc1ccccc1 | 58.8% (active)
17 | CCOc1ccccc1C1C2C(=O)N(c3ccccc3)C(=O)C2ON1c1ccccc1 (stereo not drawn) | -2.8%
18 | Cc1cccn2c(=O)c3cc(C(=O)N4CCN(C(=O)c5ccco5)CC4)n(C)c3nc12 | 3.5%
19 | Cc1cccc2cc(COC(=O)c3cccnc3)c(=O)[nH]c12 | 8.9%
20 | CCOc1cccc(C(=O)Nc2cc(-c3nn4c(C)nnc4s3)ccc2C)c1 | -4.1%
21 | Cc1cc2c(c(=O)n1CCN(C)C)C(c1ccncc1)C(C#N)=C(N)O2 (stereo not drawn) | 13.1%

Row | SMILES | cytotoxicity
22 | COc1ccc(-c2oc3ncn(CCN4CCOCC4)c(=N)c3c2-c2ccc(OC)cc2)cc1 | 16%
23 | CCOC(=O)C1CCN(C(=O)c2sc3nc(-c4ccccc4)cn3c2C)CC1 | -0.3%
24 | COc1ccc(N2CCN(C(=O)CCN3C(=O)c4ccccc4S3(=O)=O)CC2)cc1 | -0.5%
25 | O=C(O)C1CCN(c2nc(-c3ccccc3)nc3c2oc2ccccc23)CC1 | 23.4%
26 | CCOC(=O)c1cc(NC(=O)Nc2ccc(OC)c(OC)c2)c(C)nc1C | 5.7%
27 | CCOC(=O)/C=C1\NC(C)(C)Cc2cc(OC)c(O)cc21 | 1.4%
28 | CCOC(=O)N1CCN(c2c(-c3ccc(C(C)C)cc3)c(=O)c2=O)CC1 | 1.3%
29 | CCCNS(=O)(=O)c1ccc(OCC(=O)NCc2ccc3c(c2)OCO3)cc1 | 6.3%
30 | Cc1cc2c(N=O)c(NO)ccc2[nH]1 | 67% (active)
31 | CCN1C(=O)c2ccccc2S(=O)(=O)c2ccc(C(=O)NCc3cccnc3)cc21 | -0.2%
32 | CCC(=O)Nc1ccc(OC)cc1OC | -0.9%
33 | CCn1cnc2c1c(=O)n(CC(=O)Nc1cc(C)on1)c(=O)n2Cc1ccccc1 | 0%
34 | CC1CCCCC1NC(=O)C1CCN(S(=O)(=O)c2ccc3c(c2)CCC(=O)N3)CC1 (stereo not drawn) | -18.5%
35 | CCOC(=O)c1csc(Nc2nc3ccc(F)cc3s2)n1 | 40.1%
36 | COc1ccc(C2=CC(c3ccc(F)cc3)n3nnnc3N2)cc1 (stereo not drawn) | -4%
37 | COc1cc(OC)c(C(=O)COc2ncnc3ccccc23)c(OC)c1 | -5.8%
38 | COc1ccc(N2CCN(C(=O)c3ccc(S(=O)(=O)N4CCOCC4)cc3)CC2)cc1 | 3.1%
39 | COC(=O)C1=C(C)NC(=O)CC1c1cccc(Cl)c1Cl (stereo not drawn) | -12.9%
40 | COc1ccc(-c2noc(COc3ccc(C)c(C)c3)n2)cc1OC | 3.4%
41 | COc1ccc(CNC(=O)C2CCCN2S(=O)(=O)c2ccc(C)cc2)cc1 (stereo not drawn) | 9.7%
42 | Cc1ccc(S(=O)(=O)C(C#N)c2nc3ccccc3nc2N2CCCC2)cc1C (stereo not drawn) | 53.9% (active)

Row | SMILES | cytotoxicity
43 | CCOC(=O)Cc1csc(NC(=O)CCS(=O)(=O)Cc2ccccc2)n1 | 0%
44 | CCOc1ccccc1NC(=O)CN(c1nccs1)S(=O)(=O)c1ccc(N)cc1 | -20.7%
45 | CC(C)(C)NC(=O)CSc1nnc(-c2ccco2)n1Cc1ccco1 | -15.8%
46 | CCOc1ccc(-c2nnn(CC(=O)Nc3ccccc3OC)n2)cc1OCC | -3.5%
47 | CC1Cc2cc(-c3csc(NC(=O)Cc4cccs4)n3)ccc2N1S(C)(=O)=O (stereo not drawn) | 56.2% (active)
48 | CC(C)n1nc(C(=O)Nc2nc3ccc(S(C)(=O)=O)cc3s2)c2ccccc2c1=O | 54.4% (active)
49 | COCCn1nnnc1C(c1ccc(OC)cc1)N1CCC(C)CC1 (stereo not drawn) | -5.9%
50 | Cc1cc(NC(=O)CS(=O)(=O)c2cn(Cc3cccc(F)c3)c3ccccc23)no1 | -2.5%
51 | COc1ccc(S(=O)(=O)N2CCOCC2)c(Cl)c1Cl | -17.3%
52 | Cc1cc(NCCOCCO)n2ncc(-c3ccc(Cl)cc3)c2n1 | 65.6% (active)
53 | COc1ccc(C2(CNC(=O)c3ccc(Br)o3)CCOCC2)cc1 | -0.2%
54 | Cn1c(O)c(C=NC(CC(N)=O)C(=O)O)c(=O)n(C)c1=O (stereo not drawn) | -3.1%
55 | Cn1c(=O)oc2cc(S(=O)(=O)N3CCCC(C(=O)NCc4cccs4)C3)ccc21 (stereo not drawn) | -3.9%
56 | Cc1cnc(C(=O)Nc2ccc(N3CCN(C(=O)OC(C)(C)C)CC3)cc2)cn1 | 50.5% (active)
57 | CCC(=O)Nc1c2c(nn1-c1ccc(C)cc1C)CSC2 | -2.4%
58 | CN1C(=O)C2(c3ccccc31)N(C)CC(c1ccccn1)C21SC(=S)N(Cc2ccco2)C1=O (stereo not drawn) | -9.5%
59 | O=C(OCC(=O)N(C1CCCCC1)C1CCCCC1)c1ccncc1 | 4.3%
60 | CCOC(=O)N1CCN(C(=O)CSc2nnc(-c3cccc(OC)c3)o2)CC1 | -7.7%
61 | COc1ccc(S(=O)(=O)N(CC(=O)N2CCOCC2)c2cc(Cl)ccc2OC)cc1OC | -21.9%
62 | C=CCn1c(=O)c(C(=O)Nc2nnc(C)s2)c(O)c2ccccc21 | 7.8%
63 | CCSc1nnc(NC(=O)CSc2nnc(Cc3cccn3C)n2-c2ccc(F)cc2)s1 | 65.6% (active)
